Here are results for 10 molecules from PubChem BioAssay (NCATS).

The target in experiment [1] is Cellular tumor antigen p53 (Homo sapiens) (UniProt P04637). Kind of experiment: Primary qHTS for small molecule compounds that upregulate eGFP-tagged delta133p53alpha (in N-terminal) cells. (AID 2060322). Note: series mostly up to about 56 µM; nearly all actives have a fitted effect of over 75% in size. The settings on record: NCI-H358 eGFP-delta133p53alpha fluorescence, 24 h; activation: active compounds read high. A digest of the protocol:
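NCI-H358 cells pre-induced 24 h with 10 ng/ml doxycycline to express N-terminal eGFP-delta133p53alpha, then dosed 24 h at 37C without doxycycline; fixed, Hoechst-stained, GFP intensity by laser scanning cytometry, normalized to DMSO (0%) and 57.5 uM 5-azacytidine (100%).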

Experiment [2] addresses Aldehyde dehydrogenase, mitochondrial (Homo sapiens) (UniProt P05091). The experiment in a line: qHTS for Inhibitors of the Aldehyde Dehydrogenase Family (ALDH2) Primary screen (AID 2061308). Note: nearly all actives have a fitted effect of over 55% in size.

Inconclusive results are not listed. A call without a number means that no potency is given here. Calls of active or inactive are those of the source. Calls come from the whole dose curve; as a rule, active = well fitted curve in the direction sought with a large enough effect; inconclusive = small, poorly fitted or top-dose-only effect, or another doubt; inactive = no such curve, though single readings can be large; an effect the other way counts as inactive or inconclusive.

Cellular tumor antigen p53 (Homo sapiens), sequence (P04637 whole entry, looked up): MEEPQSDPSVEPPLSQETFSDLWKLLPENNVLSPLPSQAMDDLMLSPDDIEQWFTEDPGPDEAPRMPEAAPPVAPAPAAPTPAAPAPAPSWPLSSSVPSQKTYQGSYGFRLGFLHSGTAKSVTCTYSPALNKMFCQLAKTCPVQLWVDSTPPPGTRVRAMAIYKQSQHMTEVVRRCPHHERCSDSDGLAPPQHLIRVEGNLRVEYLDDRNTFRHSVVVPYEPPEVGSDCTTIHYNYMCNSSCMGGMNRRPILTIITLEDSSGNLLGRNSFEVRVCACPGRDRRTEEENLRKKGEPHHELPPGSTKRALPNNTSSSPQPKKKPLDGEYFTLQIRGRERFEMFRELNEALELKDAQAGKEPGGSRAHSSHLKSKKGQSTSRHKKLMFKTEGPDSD

Regarding `O=C(/C=C/c1ccc(O)c(O)c1)O[C@H]1[C@@H]2C=CO[C@@H](O[C@@H]3O[C@H](CO)[C@@H](O)[C@H](O)[C@H]3O)[C@@H]2[C@@]2(CO)O[C@@H]12`, in experiment [1], the activation was 22.3% (inactive). The Potency result in experiment [2] was “inactive”.

Consider `O=C(O)c1ccnc2cc(-c3nc4ccccc4n3CCN3CCCCC3)sc12`, for which the activation in experiment [1] was -1.79% (inactive). The Potency result in experiment [2] is “inactive”.

Take `C[C@@H]1C[C@H]2OC(=O)[C@@]3(C)CCC[C@](C)(C23)[C@@]1(O)CCC1=CC(=O)OC1O` (stereo not given in full): the activation in experiment [1] is 9.16% (inactive). For the same molecule, the Potency result in experiment [2] is “inactive”.

As for `COC1CC(OC2CCC3(C)C(=CCC4C3CCC3(C)C(C(C)O)CCC43O)C2)OC(C)C1OC1OC(C)C(OC2OC(COC3OC(COC4OC(CO)C(O)C(O)C4O)C(O)C(O)C3O)C(O)C(O)C2O)C(OC)C1O` (stereo not given), the activation in experiment [1] was -23.7% (inactive). In experiment [2], the Potency entry was “inactive”.

`C=C1CC[C@H]2[C@@](C)(CCC(O)[C@@]2(C)CO)[C@@H]1C/C=C(/C(=O)O)C(O)CO` (stereo not given in full): in experiment [1], the activation is -16.1% (inactive). Moreover, the Potency result in experiment [2] was “inactive”.

In the case of `O=C(/C=C/c1ccccc1O)O[C@@H]1O[C@H](CO)[C@@H](O)[C@H](O)[C@H]1O`, the activation in experiment [1] is 0% (inactive). Besides, in experiment [2], the Potency entry is “inactive”.

As for `CC(NCc1ccc(OCc2cccc(F)c2)cc1)C(N)=O` (stereo not given), the activation in experiment [1] is -7.16% (inactive). Besides, the Potency result in experiment [2] was “inactive”.

As to `C[C@H](NCc1ccc(OCc2ccccc2F)cc1)C(N)=O`, the activation in experiment [1] is 11.5% (inactive). Also, the Potency result in experiment [2] was “inactive”.

`C#CCCCn1cc(-c2cccc3c2N[C@@H](C)CC(=O)N3)cn1`: the activation in experiment [1] is -18.8% (inactive). Besides, in experiment [2], the Potency result was “inactive”.

As to `CC[C@@H]1[C@H]2CCCCN3C(=O)C[C@H]([C@@H]4[C@H]1OC(=O)[C@H]4C)[C@@H]23`, the activation in experiment [1] was -0.763% (inactive). Also, the Potency entry in experiment [2] is “inactive”.
